Records with an inconclusive call do not appear. Where a call stands in place of a potency, no number is given. Values without a mark were called inactive. Active and inactive are the calls of the source. The call rests on the fitted dose curve; in most records, active means well fitted inhibition curve with a large enough effect; inconclusive means small, poorly fitted or top-dose-only effect; inactive means flat fitted curve, though single readings scatter.
tested on: NIH3T3; experiment: Cytotoxic Profiling of Annotated Libraries Using Quantitative High-Throughput Screening (AID 1296008); conditions: Five cell lines viability, CellTiter-Glo ATP luminescence, 48-72 h; max response: hits give low values; further: potency means the concentration at half of the fitted maximal effect
Summary of the method: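 Compounds were pin-transferred onto cells and incubated 48 or 72 hr at 37 degree Celsius, 95% humidity. CellTiter-Glo was added, plates sat 10 min at room temperature, then ATP-coupled luminescence was imaged as the viability read-out.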
Further: nearly all actives have a fitted effect of over 60% in size.

Row | Compound | max response [%] | Potency | outcome
1 | CC(C)(O)c1ccn2c(-c3ccc(F)c(-c4ccc(F)cc4C#N)c3)cnc2c1F | -2.51 | – | –
2 | CC(C)C[C@@H](C(=O)N[C@@H](Cc1ccc(OCc2ccccc2)cc1)C(=O)NC(C)(C)C)N(C)Cc1ccc(C(C)(C)C)cc1 | -5.54 | – | –
3 | COc1cccc(NCCC2(c3ccccc3)CC(C)(C)OC(C)(C)C2)c1 | -25 | – | –
4 | CNc1cccc(CCOc2ccc3c(c2)CN(CC(F)(F)F)C(=O)[C@H](CC(=O)O)C3)n1 | – | 0.116 µM (active) | –
5 | COc1ccccc1OCCNCC(O)CCOc1cccc2[nH]c3ccccc3c12 (stereo not given) | -5.46 | – | –
6 | Cc1c(C(=O)Nc2ccc(N3CCC(N4CCOCC4)CC3)c(C#N)c2)cnn1-c1ccc(Cl)cc1 | – | 0.366 µM (active) | –
7 | COC(=O)CC(O)CC(O)/C=C/c1c(C)ccc2c1C(OC(C)=O)CC(C)C2 (stereo not given) | – | – | inactive
8 | Cc1cc(C(=O)Cn2cc(C#N)ccc2=O)c(C)n1Cc1ccccc1 | – | – | inactive
9 | CCC(C)C(=O)O[C@H]1[C@H](O)[C@@]2(COC(C)=O)C(CC1(C)C)C1=CCC3[C@@]4(C)CC[C@H](O[C@@H]5O[C@H](C(=O)O)[C@@H](O)[C@H](O)[C@H]5O)[C@@](C)(CO)C4CC[C@@]3(C)[C@]1(C)C[C@@H]2O (stereo not given in full) | 2.07 | – | –
10 | O=C(CNC(=O)c1cccc(C(F)(F)F)c1)N[C@@H]1CCN(Cc2ccc(Cl)cc2)C1 | -1.44 | – | –
11 | CC(=O)O[C@@]12CO[C@@H]1C[C@H](O)[C@@]1(C)C(=O)[C@H](O)C3=C(C)[C@@H](OC(=O)[C@H](O)[C@@H](NC(=O)OC(C)(C)C)c4ccccc4)C[C@@](O)([C@@H](OC(=O)c4ccccc4)C12)C3(C)C (stereo not given in full) | – | 0.0224 µM (active) | –
12 | O=C1COC2(CCN(S(=O)(=O)c3ccc(-c4ccc5cccnc5c4)cc3)CC2)CN1C1CC1 | -10.8 | – | –
13 | Cc1nnc(-c2ccc(-c3ccc(C(=O)Nc4ccc(O)c(N5CCN(C)CC5)c4)cc3)c(C)c2)o1 | – | – | inactive
14 | Cc1cc(C)cc(-c2cnc3cc(Cl)c(-c4cccc(O)c4)cc3c2OCCCN)c1 | -0.922 | – | –
15 | COc1cc2c(cc1-c1c(C)noc1C)ncc1[nH]c(=O)n(C(C)c3ccccn3)c12 (stereo not given) | – | 7.31 µM (active) | –
16 | CCCSc1nc(N[C@@H]2C[C@H]2c2ccc(F)c(F)c2)c2nnn([C@@H]3C[C@H](OCCO)[C@@H](O)[C@H]3O)c2n1 | -24.3 | – | –
17 | O[C@@](Cc1ncc(CC2(C(F)(F)F)CC2)[nH]1)(c1ccc(-n2cccn2)cc1)C(F)(F)F | -24.1 | – | –
18 | C[C@]12CC[C@@H]3c4ccc(O)c(O)c4CC[C@H]3[C@@H]1CCC2=O | -17.9 | – | –
19 | COc1ccc2nc3n[nH]c(C)c3c(NCCOCCO)c2c1 | 2.85 | – | –
20 | O=C(NCc1nc2ccccc2c(=O)n1-c1ccc(F)cc1)Nc1ccc(Cl)c(C(F)(F)F)c1 | -1.1 | – | –
21 | CCN(CC)CCCS(=O)(=O)N[C@H](CCc1ccccc1)c1nc(Cc2ccc(Br)cc2)no1 | -16.9 | – | –
22 | OC[C@H]1O[C@@H](OC/C=C/c2ccc(O)cc2)[C@H](O)[C@@H](O)[C@@H]1O | -11.1 | – | –
23 | Nc1nccc(-c2c(-c3ccc(F)cc3)ncn2C2CCCCC2)n1 | – | 16.4 µM (active) | –
24 | CCCCCCCOc1cc2c(cc1/C(C)=C/c1ccc(C(=O)O)cc1)C(C)(C)CCS2(=O)=O | – | – | inactive
25 | CCOC(=O)c1ccc(OCCC2CCN(c3ccc(C)nn3)CC2)cc1 | -0.794 | – | –
26 | Cc1c(Cl)cccc1S(=O)(=O)Nc1nc(NCCc2ccccc2)nc2c1CN(Cc1ccccc1)CC2 | – | – | inactive

tested on: HACAT; experiment: qHTS assay to identify novel small-molecules to repurpose for Merkel cell carcinoma treatment (AID 1296009); conditions: MCC and control cell lines, CellTiter-Glo viability, 72 h; at 44.8 µM (top of the series) unless noted
Summary of the method: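 Cells exposed to NPC (8-point) and MIPE (11-point) compound dilutions for 72 hr at 37 degree celsius; viability read by CellTiter-Glo luminescence, normalized to no-cell and DMSO in-plate controls.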

Row | Compound | outcome
27 | CC(C)(O)c1ccn2c(-c3ccc(F)c(-c4ccc(F)cc4C#N)c3)cnc2c1F | inactive
28 | CC(C)C[C@@H](C(=O)N[C@@H](Cc1ccc(OCc2ccccc2)cc1)C(=O)NC(C)(C)C)N(C)Cc1ccc(C(C)(C)C)cc1 | inactive
29 | COc1ccccc1OCCNCC(O)CCOc1cccc2[nH]c3ccccc3c12 (stereo not given) | inactive
30 | COC(=O)CC(O)CC(O)/C=C/c1c(C)ccc2c1C(OC(C)=O)CC(C)C2 (stereo not given) | inactive
31 | Cc1cc(C(=O)Cn2cc(C#N)ccc2=O)c(C)n1Cc1ccccc1 | inactive
32 | CCC(C)C(=O)O[C@H]1[C@H](O)[C@@]2(COC(C)=O)C(CC1(C)C)C1=CCC3[C@@]4(C)CC[C@H](O[C@@H]5O[C@H](C(=O)O)[C@@H](O)[C@H](O)[C@H]5O)[C@@](C)(CO)C4CC[C@@]3(C)[C@]1(C)C[C@@H]2O (stereo not given in full) | inactive [at 9.27 µM]
33 | O=C1COC2(CCN(S(=O)(=O)c3ccc(-c4ccc5cccnc5c4)cc3)CC2)CN1C1CC1 | inactive
34 | Cc1nnc(-c2ccc(-c3ccc(C(=O)Nc4ccc(O)c(N5CCN(C)CC5)c4)cc3)c(C)c2)o1 | inactive
35 | Cc1cc(C)cc(-c2cnc3cc(Cl)c(-c4cccc(O)c4)cc3c2OCCCN)c1 | inactive
36 | COc1cc2c(cc1-c1c(C)noc1C)ncc1[nH]c(=O)n(C(C)c3ccccn3)c12 (stereo not given) | inactive
37 | O[C@@](Cc1ncc(CC2(C(F)(F)F)CC2)[nH]1)(c1ccc(-n2cccn2)cc1)C(F)(F)F | inactive
38 | C[C@]12CC[C@@H]3c4ccc(O)c(O)c4CC[C@H]3[C@@H]1CCC2=O | inactive
39 | O=C(NCc1nc2ccccc2c(=O)n1-c1ccc(F)cc1)Nc1ccc(Cl)c(C(F)(F)F)c1 | inactive
40 | CCN(CC)CCCS(=O)(=O)N[C@H](CCc1ccccc1)c1nc(Cc2ccc(Br)cc2)no1 | inactive
41 | C=C1C(=O)OC2CC(C)C(CCC(C)=O)=CCC12 (stereo not given) | inactive
42 | CCCCCCCOc1cc2c(cc1/C(C)=C/c1ccc(C(=O)O)cc1)C(C)(C)CCS2(=O)=O | inactive
43 | CCOC(=O)c1ccc(OCCC2CCN(c3ccc(C)nn3)CC2)cc1 | inactive
44 | Cc1c(Cl)cccc1S(=O)(=O)Nc1nc(NCCc2ccccc2)nc2c1CN(Cc1ccccc1)CC2 | inactive
45 | O=C(O)CSc1cc(NS(=O)(=O)c2ccc(Br)cc2)c2ccccc2c1O | inactive

— PubChem BioAssay (NCATS)
